Test results taken from PubChem BioAssay.

System: Lefty1
Experiment: Lefty1 binders on small-molecule microarrays, primary screen, biochemical, small-molecule microarray, 635/667 nm fluorescence (AID 1139)
Conditions: small-molecule microarray binding, fluorescence 635/667; higher = more signal

Compound	composite z-score
CN(C)C(=O)[C@@]1(CCC(=O)OC(C)(C)C)N=C(c2ccc(OCCCO)cc2)O[C@H]1c1ccccc1N=[N+]=[N-]	0.722
COCCOC(=O)N1C(=O)[C@@]2(c3cc(C#CCCO)ccc31)[C@H](C(=O)NC[C@H](O)c1ccccc1)[C@H]1C(=O)O[C@H](c3ccccc3)[C@H](c3ccccc3)N1[C@@H]2c1ccccc1OCCO	1.35
COc1ccc([Si](C)(C)[C@H]2[C@H](CCO)O[C@@]3(C(=O)N(Cc4cccc(N5CCOC5=O)c4)c4ccccc43)[C@@H]2C)cc1	0.729
CN(C)CCCC[C@@H]1NC(=O)[C@H]2C[C@@H](C(=O)NCCCCCCNC(=O)CS)[C@@H](c3ccc(O)cc3)N2C1=O	0.628
CC(C)=CCCC(C)=CC(O)C1C=CC2C(=O)N(c3ccccc3)C(=O)C2N1Nc1ccc([N+](=O)[O-])cc1 (centres undefined)	0.253
COC(=O)[C@@]1(Cc2ccc(OC)cc2)[C@H]2c3cc(C(=O)N(C)C)n(Cc4cc(F)c(F)c(F)c4)c3C[C@H]2CN1C(=O)c1ccccc1	0.0601
COCCOC(=O)N1C(=O)[C@@]2(c3cc(C#CCC(C(=O)OC)C(=O)OC)ccc31)[C@H](C(=O)N1CCCCCCC1)[C@H]1C(=O)O[C@H](c3ccccc3)[C@H](c3ccccc3)N1[C@@H]2c1ccc(O)cc1	0.972
[N-]=[N+]=Nc1ccccc1[C@H]1OC(c2ccc(OCCCO)cc2)=N[C@@]1(Cc1ccccc1)C(=O)NCc1ccccc1	0.362
COC(=O)C(CC#Cc1ccc2c(c1)[C@]1(C(=O)N2)[C@H](c2ccc(O)cc2)N2[C@H](c3ccccc3)[C@H](c3ccccc3)OC(=O)[C@H]2[C@@H]1C(N)=O)C(=O)OC	-2.6
C=CCNC(=O)[C@H]1[C@@H]2C(=O)O[C@@H](c3ccccc3)[C@@H](c3ccccc3)N2[C@@H](c2ccc(OCCO)cc2)[C@]12C(=O)N(C(=O)OCCOC)c1ccc(C#CC3=CCCCC3)cc12	0.949
COC(=O)[C@@]1(Cc2ccccc2)[C@H]2c3cc(C(=O)N(C)C)n(Cc4ccccn4)c3C[C@H]2CN1C(=O)c1ccccc1	-0.225
O=C(Nc1cc(Br)ccc1C(=O)NCc1cccc(O)c1)c1ccccc1	-0.241
NCCCCCCNC(=O)[C@H]1C[C@H]2C(=O)N3CCC[C@H]3C(=O)N2[C@H]1c1ccc(O)cc1	0.918
C#CCNS(=O)(=O)N(C)C	0.643
CCCC=C(CCC)[C@@H](NS(=O)(=O)CC)c1ccccc1	-0.346
CN(C)CCCCCCNC(=O)[C@@H]1C[C@@H]2C(=O)NCC(=O)N2[C@@H]1c1ccc(O)cc1	1.68
NC(=O)NCC#Cc1ccc2c(c1)[C@]1(C(=O)N2)[C@H](c2ccc(O)cc2)N2[C@H](c3ccccc3)[C@H](c3ccccc3)OC(=O)[C@H]2[C@@H]1C(N)=O	-0.295
COCCCNC(=O)[C@@]1(C)c2ccccc2C(=O)N(c2ccc(C)cn2)[C@H]1c1ccc(CO)cc1	-0.939
COCCCNC(=O)[C@]1(Cc2ccccc2)N=C(c2ccc(OCCCO)cc2)O[C@@H]1c1ccccc1N=[N+]=[N-]	0.276
CCCC=C(CCC)[C@@H](NC(=O)Cc1ccccc1)c1ccc(C(=O)OC)cc1	-0.365
COc1ccc([Si](C)(C)[C@@H]2[C@@H](CCO)O[C@]3(C(=O)N(Cc4ccccc4)c4ccc(N5CCCCC5=O)cc43)[C@H]2C)cc1	0.788
COc1ccc(CCNC(=O)[C@@H]2c3ccccc3C(=O)N(Cc3ccccc3)[C@H]2c2ccc(CO)cc2)cc1	0.442
O=C(CS)NCCCCCNC(=O)[C@@H]1C[C@@H]2C(=O)N3CCC[C@H]3C(=O)N2[C@@H]1c1ccc(O)cc1	-0.0581
COC(=O)[C@]1(Cc2ccccc2CN=[N+]=[N-])N=C(c2ccc(OCCCO)cc2)O[C@@H]1c1ccccc1	-0.429
COc1ccc([Si](C)(C)[C@@H]2[C@@H](CC(=O)N(CCO)Cc3ccccc3)O[C@]3(C(=O)N(Cc4ccc(N5CCOC5=O)cc4)c4ccccc43)[C@H]2C)cc1	1.48
[N-]=[N+]=NCc1ccccc1C[C@]1(C(=O)NCCN2CCOCC2)N=C(c2ccc(OCCCO)cc2)O[C@H]1c1ccccc1	0.649
COC(=O)[C@H]1N=C(c2ccc(OCCCO)cc2)O[C@H]1c1ccccc1CN=[N+]=[N-]	-0.139

System: wheat germ agglutinin (Triticum aestivum), Alexa647-labelled
Experiment: wheat germ agglutinin binders on compound microarrays, profiling panel, artefact control for SMM control-protein annotation, biochemical, small-molecule microarray, 635/667 nm fluorescence (AID 1140);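 note: score merges 667 nm feature emission with signal to noise over triplicate slides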
Conditions: WGA-A647 binding, 635 nm fluorescence, higher = more signal

Compound	composite z-score
CC(C)[Si](C#C[Si](C(C)C)(C(C)C)C(C)C)(O[C@H](C)c1cn(Cc2cccc(Cl)c2)nn1)C(C)C	1.17
CC(C)(C)OC(=O)CC[C@]1(C(=O)N2CCCCC2)N=C(c2ccc(OCCCO)cc2)O[C@H]1c1ccccc1CN=[N+]=[N-]	1.09
CCOC(=O)C[C@H]1[C@H](OC(=O)Cc2ccc3c(c2)OCO3)[C@@H](NC(=O)c2ccccc2)c2cc(OCCCO)ccc2N1C(=O)c1ccc2ccccc2n1	0.473
CC(C)CCC[C@@H](C)[C@H]1CC[C@@]2(C)C3=C(CC[C@]12C)[C@@]1(C)CC[C@H](OC(=O)c2ccc(N)cc2)C(C)(C)C1CC3 (some centres undefined)	0.0599
C=CCC(OC(C)=O)[C@@H]1[C@@H](N(Cc2cccc3ccccc23)C(=O)c2ccc(C)cc2)c2cc(OCCCO)ccc2N1C(=O)c1ccc2ccccc2c1 (some centres undefined)	-0.193
COC(=O)C(CC#Cc1ccc2c(c1)[C@]1(C(=O)N2)[C@H](c2ccccc2OCCO)N2[C@H](c3ccccc3)[C@H](c3ccccc3)OC(=O)[C@H]2[C@@H]1C(=O)Nc1nc2ccccc2s1)C(=O)OC	1.29
C=CCOC(=O)[C@@H]1[C@H]2C(=O)O[C@H](c3ccccc3)[C@H](c3ccccc3)N2[C@H](c2ccc(OCCOC(=O)[C@@H]3C[C@@H]4C(=O)N5CCC[C@H]5C(=O)N4[C@@H]3c3cccc(OCCO)c3)cc2)[C@@]12C(=O)Nc1ccc(I)cc12	0.504
COc1ccc(C(=O)Nc2ccc(CN3C(=O)[C@]4(O[C@H](CCn5cc([C@H](O)c6ccccc6)nn5)[C@@H]([Si](C)(C)c5ccc(OC)cc5)[C@@H]4C)c4ccccc43)cc2)cc1	0.849
CN(C)C(=O)[C@@]1(CCC(=O)OC(C)(C)C)N=C(c2ccc(OCCCO)cc2)O[C@H]1c1ccccc1N=[N+]=[N-]	1.01
COCCOC(=O)N1C(=O)[C@@]2(c3cc(C#CCCO)ccc31)[C@H](C(=O)NC[C@H](O)c1ccccc1)[C@H]1C(=O)O[C@H](c3ccccc3)[C@H](c3ccccc3)N1[C@@H]2c1ccccc1OCCO	1.07
COc1ccc([Si](C)(C)[C@H]2[C@H](CCO)O[C@@]3(C(=O)N(Cc4cccc(N5CCOC5=O)c4)c4ccccc43)[C@@H]2C)cc1	0.63
CN(C)CCCC[C@@H]1NC(=O)[C@H]2C[C@@H](C(=O)NCCCCCCNC(=O)CS)[C@@H](c3ccc(O)cc3)N2C1=O	-0.149
CC(C)=CCCC(C)=CC(O)C1C=CC2C(=O)N(c3ccccc3)C(=O)C2N1Nc1ccc([N+](=O)[O-])cc1 (centres undefined)	0.969
COC(=O)[C@@]1(Cc2ccc(OC)cc2)[C@H]2c3cc(C(=O)N(C)C)n(Cc4cc(F)c(F)c(F)c4)c3C[C@H]2CN1C(=O)c1ccccc1	0.952
COCCOC(=O)N1C(=O)[C@@]2(c3cc(C#CCC(C(=O)OC)C(=O)OC)ccc31)[C@H](C(=O)N1CCCCCCC1)[C@H]1C(=O)O[C@H](c3ccccc3)[C@H](c3ccccc3)N1[C@@H]2c1ccc(O)cc1	1.13
[N-]=[N+]=Nc1ccccc1[C@H]1OC(c2ccc(OCCCO)cc2)=N[C@@]1(Cc1ccccc1)C(=O)NCc1ccccc1	0.415

Compound	composite z-score
COC(=O)C(CC#Cc1ccc2c(c1)[C@]1(C(=O)N2)[C@H](c2ccc(O)cc2)N2[C@H](c3ccccc3)[C@H](c3ccccc3)OC(=O)[C@H]2[C@@H]1C(N)=O)C(=O)OC	-2.35
C=CCNC(=O)[C@H]1[C@@H]2C(=O)O[C@@H](c3ccccc3)[C@@H](c3ccccc3)N2[C@@H](c2ccc(OCCO)cc2)[C@]12C(=O)N(C(=O)OCCOC)c1ccc(C#CC3=CCCCC3)cc12	1.17
COC(=O)[C@@]1(Cc2ccccc2)[C@H]2c3cc(C(=O)N(C)C)n(Cc4ccccn4)c3C[C@H]2CN1C(=O)c1ccccc1	0.88
O=C(Nc1cc(Br)ccc1C(=O)NCc1cccc(O)c1)c1ccccc1	1.01
NCCCCCCNC(=O)[C@H]1C[C@H]2C(=O)N3CCC[C@H]3C(=O)N2[C@H]1c1ccc(O)cc1	0.752
C#CCNS(=O)(=O)N(C)C	0.0088
CCCC=C(CCC)[C@@H](NS(=O)(=O)CC)c1ccccc1	0.265
CN(C)CCCCCCNC(=O)[C@@H]1C[C@@H]2C(=O)NCC(=O)N2[C@@H]1c1ccc(O)cc1	0.974
NC(=O)NCC#Cc1ccc2c(c1)[C@]1(C(=O)N2)[C@H](c2ccc(O)cc2)N2[C@H](c3ccccc3)[C@H](c3ccccc3)OC(=O)[C@H]2[C@@H]1C(N)=O	-0.784
COCCCNC(=O)[C@@]1(C)c2ccccc2C(=O)N(c2ccc(C)cn2)[C@H]1c1ccc(CO)cc1	0.421
COCCCNC(=O)[C@]1(Cc2ccccc2)N=C(c2ccc(OCCCO)cc2)O[C@@H]1c1ccccc1N=[N+]=[N-]	0.544
CCCC=C(CCC)[C@@H](NC(=O)Cc1ccccc1)c1ccc(C(=O)OC)cc1	1.03
COc1ccc([Si](C)(C)[C@@H]2[C@@H](CCO)O[C@]3(C(=O)N(Cc4ccccc4)c4ccc(N5CCCCC5=O)cc43)[C@H]2C)cc1	0.184
COc1ccc(CCNC(=O)[C@@H]2c3ccccc3C(=O)N(Cc3ccccc3)[C@H]2c2ccc(CO)cc2)cc1	0.791
O=C(CS)NCCCCCNC(=O)[C@@H]1C[C@@H]2C(=O)N3CCC[C@H]3C(=O)N2[C@@H]1c1ccc(O)cc1	-0.339
COC(=O)[C@]1(Cc2ccccc2CN=[N+]=[N-])N=C(c2ccc(OCCCO)cc2)O[C@@H]1c1ccccc1	0.441
